Compound activity (PubChem)
Pf growth 48h = P. falciparum growth inhibition at 48 hours (one generation) | hit rate 5.9% among 310,000 | AID 504832 | P. falciparum luciferase growth in erythrocytes, 48 h | Potency, µM (highest dose often 28.7 µM), for inactives: at the highest dose activity change, negative = inhibition, most hits filed as inhibitors; also: potency is read from the fitted curve at half-maximal effect; % is scaled to controls: 0 for no effect and ±100 for the full control effect
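In quantitative HTS format, infected erythrocytes bearing luciferase-reporter parasites were treated for a single generation at 37 C. Luminescence after adding detection reagent served as the growth measure.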
HCV inhibitor = blocks hepatitis C virus | Huh7.5.1 HCVcc-Cre infection, luciferase reporter, 44 h | Potency, µM (highest dose often 41.8 µM), for the others: top-dose activity change, negative = inhibition, hits mostly inhibitors | hit rate 3.4% among 340,000; also: potency is read from the fitted curve at half-maximal effect; % is scaled to controls: 0 for no effect and ±100 for the full control effect
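Compounds are dispensed onto cells plated 4 h earlier at 1,000 per well, with HCVcc-Cre virus (about 0.5 moi) added next. Following 44 h of culture, luminescent signal is measured for 15 sec after 15 min with substrate at room temperature.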
Shiga toxin inh = Shiga toxin inhibition. Vero cells, Shiga toxin protein synthesis inhibition reporter. hit rate 9.2% among 290,000. AID 2315. inhibition, % at 38.7 µM; in the data active = inhibition mostly above about 28%, no sharp cut-off; inactive = mostly below about 43%; also: 0% is about no effect
CHX counter = affects cycloheximide protein synthesis inhibition readout, counter-screen; hit rate 12% among 300,000; max response, %; AID 2314; cell reporter, cycloheximide protein synthesis inhibition counterscreen; in the data active = max response mostly above about 13%, no sharp cut-off; inactive = mostly below about 14%; also: read at 38.3 µM for the half of the compounds with a filed dose; 0% is about no effect
Pf growth 96h = P. falciparum growth inhibition at 96 hours; P. falciparum luciferase reporter growth, 96 h; Potency, µM (series often up to 28.7 µM), inactives show at the highest dose activity change, negative = inhibition, most hits filed as inhibitors; hit rate 6.9% among 320,000; AID 504834; also: potency is read from the fitted curve at half-maximal effect; % is scaled to controls: 0 for no effect and ±100 for the full control effect
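Luminescence readout: decreased luciferase signal marks inhibited growth of reporter-expressing P. falciparum in infected red cells (2% hematocrit, 0.05% parasitemia final), exposed to compound two generations (96 h, 37 C, 5% CO2).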
AMA1 RON2 block = disrupts binding of P. falciparum AMA1 to RON2 | AlphaScreen AMA1-biotinylated RON2 peptide binding | Potency, µM (highest dose often 58.2 µM), inactives show top-dose activity change, negative = inhibition, hits mostly inhibitors | hit rate 0.2% among 360,000;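 also: potency is read from the fitted curve at half-maximal effect; 0% = vehicle wells and -100% = peptide control; nearly all actives have a fitted effect of over 45% in size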
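AMA1 (3D7) with his tag at 25 nM final met compounds first, then biotinylated RON2 peptide at 25 nM; detection used donor plus acceptor beads, 10 µg/mL apiece, read by AlphaScreen after 30 min at room temperature.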
* = called active by the depositor; ? = inconclusive; . = no result given; [ ] = another dose, or the depositor's remark. An excerpt weighted towards active compounds, which were near 21% of everything screened. Unless noted, calls follow the shape of the dose curve; as a rule, active = well fitted curve in the direction sought with a large enough effect; inconclusive = small, poorly fitted or top-dose-only effect, or another doubt; inactive = no such curve, though single readings can be large; an effect the other way counts as inactive or inconclusive.

SMILES	Pf growth 48h	HCV inhibitor	Shiga toxin inh	CHX counter	Pf growth 96h	AMA1 RON2 block
O=C(OCc1nc2ccccc2s1)c1cccc(S(=O)(=O)N2CCOCC2)c1	114%	-7%	108*	37*	76%	-5%
COc1cc(F)ccc1CN1CCC(C(=O)Nc2ccc(Oc3ccccc3)nc2)CC1	?	10µM*	-3	-3	17%	-4%
Cc1cc(N2C(=O)C(O)=C(C(=O)c3cc4ccccc4o3)C2c2cccc(Br)c2)no1 (configuration not stated)	?	-18%	-11	11	?	50%
COc1ccc(NC(=O)CN(C)C(=O)c2c(-c3c(F)cccc3Cl)noc2C)cc1	?	-24%	.	.	?	-4%
Cc1ccc2cc(C)c3nnc(SCC(=O)c4cccs4)n3c2c1C	-1%	5%	26	38*	51%	-10%
Cc1c(N=Cc2c(O)n(CCc3ccc(F)cc3)c(=O)[nH]c2=O)c(=O)n(-c2ccccc2)n1C	-8%	11%	-9	-2	10µM*	3%
CC(C)(C)c1ccc(S(=O)(=O)Nc2ccc(C(O)(C(F)(F)F)C(F)(F)F)cc2)cc1	.	.	.	.	.	3%
OCC[C@@H]1C[C@@H](O)[C@H](O)[C@@]2(OCCc3ccccc32)O1	21%	18%	-2	1	3%	-4%
COc1ccc(Nc2nc(N3CCCC3)nc(N3CCCC3)n2)c(OC)c1	.	10µM*	-6	-3	38%	-18%
CCCNC(=O)CN1C(=O)COc2ccc(S(=O)(=O)N3CC(C)CC(C)C3)cc21 (configuration not stated)	17%	-13%	-7	-4	?	-1%
O[C@@H]1CN(Cc2cccs2)[C@@H](c2ccc(Cl)cc2)C[C@H]1n1cc(C2CC2)nn1	.	.	.	.	.	-2%
Cc1oc2c(CN3CCCC3)c(O)ccc2c(=O)c1-c1ccccc1	?	1%	11	-1	12µM*	-3%
Cc1ccc(CN2CCSc3ccc(C(=O)NCc4cccnc4)cc32)cc1	?	25µM*	-14	0	40%	-12%
C#CCOCCOCCOCCNc1nc(N2CCN(C(=O)[C@H](CCCCN)n3cc(CCCC)nn3)CC2)nc(N2CCN(C(=O)[C@H](Cc3ccc(O)cc3)n3cc(CCO)nn3)CC2)n1	-3%	?	-11	-6	-25%	-11%
C#CCOCCOCCOCCNc1nc(N2CCN(C(=O)CCCCCCCCCCNC(=O)[C@H](CCCCN)n3cc(C[C@@H](C)CC)nn3)CC2)nc(N2CCN(C(=O)CCCCCCCCCCNC(=O)[C@H](CCCCN)n3cc(C[C@@H](C)CC)nn3)CC2)n1	.	-11%[8.37 µM]	.	.	.	?
C/C(=N\N=c1/sc2ccccc2n1C)c1ccccn1	138%	?	69*	78*	103%	-8%
Cc1ccc(-c2csc(NC(=O)CSC3=NCCS3)n2)cc1	52%	18%	69*	50*	263%	7%
O=S(=O)(c1ccc2nc(Cl)c(Cl)nc2c1)N1CCN(S(=O)(=O)c2c(F)cccc2F)CC1	.	.	2	-3	.	.
O=C(OCC(=O)N1CCCCC1)c1cc2ccccc2cc1O	52%	-2%	48	24*	9.3µM*	9%
O=C(CN1CCN(c2nc(-c3ccccc3)cs2)CC1)Nc1ccc2c(c1)OCO2	-3%	?	23	-1	.	?
COc1cc2nc(CCc3ccccc3)oc(=O)c2cc1OC	-24%	-12%	-3	-3	-20%	2%
COc1ccc(CCNC(=O)c2ccc3c(c2)N(Cc2ccc(C)cc2)CCS3)cc1OC	10µM*	8.9µM*	13	-2	-21%	-9%
O=[N+]([O-])c1ccc(/C=N/Nc2ccnc3cc(Cl)ccc23)o1	2.3µM*	?	169*	27	?	?
CC1=CC(C)C(C(=O)O)C(C(=O)Nc2cccnc2)C1 (configuration not stated)	32%	4%	5	7	-29%	19%
CCN1C=CC(=C2C(=O)c3ccccc3C2=O)C=C1	?	-7%	-32	-9	?	-10%
Cc1ccc(N=Nc2ccc3ccccc3c2O)cc1	94%	-1%	.	44*	122%	2.8µM*
COC(=O)c1sc(S(=O)(=O)N2CCCCC2C)c(C(=O)OC)c1C (configuration not stated)	?	-20%	.	.	?	10%
